Experiment [1] is described as follows: Viability counterscreen for antagonist of constitutive androstane receptor (CAR) against the NCATS DSHEA and TCM libraries (AID 1794837).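 Further: compound exposure lasted 24 h before viability reading; 0% is about no effect.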 Put shortly: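 HepG2-CYP2B6-hCAR cells (2,500/well) were allowed to attach for 5 h, then exposed to compounds with 48 uM CITCO for 24 h at 37C. Viability was read by CellTiter-Fluor fluorescence after 1 h.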
Experiment [2] in a line: Viability counterscreen for agonist of constitutive androstane receptor (CAR) against the NCATS DSHEA and TCM libraries (AID 1794838). Further: 0% is about no effect. Put shortly:
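HepG2-CYP2B6-hCAR cells (2,500/well) attached 5 h, then got compounds plus 0.75 uM PK11195 final. After 24 h at 37C, viability read by CellTiter-Fluor fluorescence (Ex/Em 405/540 nm).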

Experiment [3] has as its target Nuclear receptor subfamily 1 group I member 3 (Homo sapiens) (UniProt Q14994). Description: Primary qHTS for agonist of constitutive androstane receptor (CAR) against the NCATS DSHEA and TCM libraries (AID 1794839).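 Further: HepG2 cells expressing human CAR with a CYP2B6 reporter plus PK11195 antagonist; 0% is about no effect.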 The essentials:
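HepG2-CYP2B6-hCAR cells (2,500/well) were attached for 5 h, then treated for 24 h at 37 °C with compounds plus 0.75 µM PK11195. Luciferase luminescence (ONE-Glo) was read, with CellTiter-Fluor viability (Ex/Em 405/540 nm).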

Experiment [4] can be described thus: HepG2 viability counterscreen (readout 2: ATP content) against the NCATS DSHEA and TCM libraries (AID 1794840).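 Further: HepG2 cells exposed to substances for about 24 h; 0% is about no effect.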 The essentials: (§1)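 HepG2 cells (1,000 cells/well) attached ~4 h, then treated ~24 h at 37C with substances. Protease activity read by GF-AFC (25 uM final, 30 min, Ex/Em 380/510 nm); ATP content then by CellTiter-Glo luminescence.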
Experiment [5] in a line: HepG2 viability counterscreen (readout 1: protease activity) against the NCATS DSHEA and TCM libraries (AID 1794841).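 Further: cells exposed to compounds for about 24 h before the protease read; 0% is about no effect.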 The essentials:
as §1

For experiment [6], the target named is Cytochrome P450 2D6 (Homo sapiens) (UniProt P10635). Put plainly: qHTS for inhibitors of CYP2D6 against the NCATS DSHEA and TCM libraries (AID 1919972). Further: on the % scale 0 is the no-effect control and ±100 the full control effect. Put shortly: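 Luminescent P450-Glo read-out of CYP2D6 turnover of a luciferin substrate after NADPH-driven reaction of 30-45 min at room temperature. Compounds were first preincubated 15 min with enzyme at titrated concentrations; quinidine was the intraplate control.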

A short description of experiment [7]: qHTS Counterscreen for compound interference against the NCATS DSHEA and TCM libraries (AID 1919978). Further: % of control where 0% means no effect. The following applies: firefly luciferase detection reagent interference, luminescence. Put shortly:
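D-luciferin (1 uM final) or 100 mM potassium phosphate buffer alone was preincubated 15 min at RT with compounds (19.5 nM to 39.8 uM final). Luciferin detection reagent was then added and luminescence read after 30 min at RT.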

A short description of experiment [8]: Dual reporter qHTS for agonist of Pregnane X Receptor (hPXR) against the NCATS DSHEA and TCM libraries: Fluorescence readout (AID 1920058). Further: 0% is about no effect. Put shortly:
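HepG2 hPXR-Luc, 2000 cells/well, 5 h attach; cpds ~24 h, 37 °C/5% CO2; CellTiter-Fluor 1 h; fluor. Ex/Em 405/540 nm = viability.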

Experiment [9] deals with Nuclear receptor subfamily 1 group I member 2 (Homo sapiens) (UniProt O75469). Put plainly: Dual reporter qHTS for agonist of Pregnane X Receptor (hPXR) against the NCATS DSHEA and TCM libraries: Luminescence readout (AID 1920059). Further: 0% is about no effect. Put shortly:
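Luminescent PXR reporter read (ONE-Glo) after a CellTiter-Fluor viability read, following 24 h, 37C treatment of HepG2 cells stably carrying hPXR-Luc.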

Experiment [10] has the same target. Put plainly: Dual reporter qHTS for antagonist of Pregnane X Receptor (hPXR) against the NCATS DSHEA and TCM libraries: Luminescence Readout (AID 1920060).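 Further: HepG2 cells carrying hPXR luciferase reporter stimulated with rifampicin at 2 µM; 0% is about no effect.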 Put shortly:
(§2)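 In antagonist mode, 2 uM rifampicin was added to hPXR-Luc HepG2 cells alongside test substances, incubated 24 h at 37 C; luminescence gave reporter activity, and CellTiter-Fluor fluorescence (405/540 nm) gave viability.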

Experiment [11] in a line: Dual reporter qHTS for antagonist of Pregnane X Receptor (hPXR) against the NCATS DSHEA and TCM libraries: Fluorescence Readout (AID 1920061). Further: 0% is about no effect. Put shortly:
as §2

The target in experiment [12] is Cytochrome P450 3A4 (Homo sapiens) (UniProt P08684). Put plainly: qHTS for inhibitors of CYP3A4 against the NCATS DSHEA and TCM libraries (AID 1919971).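 Further: on the % scale 0 is the no-effect control and ±100 the full control effect; inhibition lowers luminescence from luciferin made by CYP3A4.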 Put shortly:
(§3)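 Read-out is luminescence after P450-Glo detection (30 min, RT). Before that: 15 min compound–enzyme preincubation, then 30-45 min reaction with 1x NADPH regeneration solution, substrate concentration isoform-specific.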

For experiment [13], the target named is Cytochrome P450 2C9 (Homo sapiens) (UniProt P11712). Description: qHTS for inhibitors of CYP2C9 against the NCATS DSHEA and TCM libraries (AID 1919973). Further: potency means the concentration at half of the fitted maximal effect. The essentials:
as §3

For experiment [14], the target named is Cytochrome P450 1A2 (Homo sapiens) (UniProt P05177). Description: qHTS for inhibitors of CYPIA2 against the NCATS DSHEA and TCM libraries (AID 1919976).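 Further: light from luciferin formed by CYP1A2 from a pro-luciferin substrate; series mostly up to about 37 µM; on the % scale 0 is the no-effect control and ±100 the full control effect.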 Put shortly: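 CYP1A2 + luciferin substrate, 100 mM KPO4-type buffer; cmpd 15 min RT; 1x NADPH regen, 30-45 min RT dark; detection reagent 30 min RT; luminescence. Minus-enzyme wells as background; furafylline intraplate control.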

Experiment [15] is described as follows: KB-3-1 P-gp reporter qHTS against the NCATS DSHEA and TCM libraries (AID 1919975). Further: 0% is about no effect. The essentials: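 Parental KB-3-1 human cervical adenocarcinoma cells (500 cells/well, DMEM + 10% FBS) were treated with substances for ~72 h at 37C; viability was read by CellTiter-Glo luminescence.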
Experiment [16] addresses Mitogen-activated protein kinase 10 (Mus musculus) (UniProt Q61831). Description: JNK3 AlphaScreen Assay (AID 530; active means well fitted curve in either direction with a large enough effect, not every such curve was filed as active;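 further: kinase came from lysate of stimulated human HepG2 cells; signal reports phosphorylation of biotinylated GST-cJun 1-79 at Ser73 with 10 µM ATP; series mostly up to about 57 µM; on the % scale 0 is the no-effect control and ±100 the full control effect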). Put shortly:
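Compound titrations were preincubated 15 minutes at room temperature with substrate, antibody and pre-activated JNK3-containing HepG2 lysate. Reactions were started with 10 uM ATP and stopped with EDTA-containing bead buffer for AlphaScreen detection.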

This is an account of results in PubChem BioAssay (NCATS).

Unmarked numbers belong to inactive results. Results filed as inconclusive are left out. Calls of active or inactive are those of the source. Unless noted, the call rests on the fitted dose curve; in most records, active means well fitted curve in the direction sought with a large enough effect; inconclusive means small, poorly fitted or top-dose-only effect, or another doubt; inactive means no such curve, though single readings can be large; an effect the other way counts as inactive or inconclusive.

Sequence of Nuclear receptor subfamily 1 group I member 2 (Homo sapiens) (O75469 whole entry, looked up): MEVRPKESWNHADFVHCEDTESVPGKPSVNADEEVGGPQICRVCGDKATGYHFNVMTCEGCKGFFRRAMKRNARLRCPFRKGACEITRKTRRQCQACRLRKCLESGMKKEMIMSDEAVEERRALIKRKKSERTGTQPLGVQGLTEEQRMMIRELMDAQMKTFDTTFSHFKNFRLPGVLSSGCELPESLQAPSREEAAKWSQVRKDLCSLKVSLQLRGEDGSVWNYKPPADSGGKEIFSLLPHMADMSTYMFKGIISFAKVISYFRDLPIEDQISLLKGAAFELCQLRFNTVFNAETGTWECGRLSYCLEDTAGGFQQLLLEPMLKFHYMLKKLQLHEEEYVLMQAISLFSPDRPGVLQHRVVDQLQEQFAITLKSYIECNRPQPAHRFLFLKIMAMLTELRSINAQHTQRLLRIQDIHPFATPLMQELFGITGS
Sequence of Nuclear receptor subfamily 1 group I member 3 (Homo sapiens) (Q14994 whole entry, looked up): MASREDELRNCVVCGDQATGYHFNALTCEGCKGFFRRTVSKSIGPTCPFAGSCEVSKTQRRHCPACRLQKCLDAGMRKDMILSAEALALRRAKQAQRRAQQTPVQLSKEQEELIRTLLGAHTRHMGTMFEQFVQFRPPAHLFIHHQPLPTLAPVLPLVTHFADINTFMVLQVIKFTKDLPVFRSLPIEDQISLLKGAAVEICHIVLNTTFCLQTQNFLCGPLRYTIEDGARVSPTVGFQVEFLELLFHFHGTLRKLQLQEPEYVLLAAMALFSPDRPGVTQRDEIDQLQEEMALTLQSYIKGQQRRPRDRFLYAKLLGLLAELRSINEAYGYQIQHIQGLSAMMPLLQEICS
Sequence of Cytochrome P450 2C9 (Homo sapiens) (P11712 whole entry, looked up): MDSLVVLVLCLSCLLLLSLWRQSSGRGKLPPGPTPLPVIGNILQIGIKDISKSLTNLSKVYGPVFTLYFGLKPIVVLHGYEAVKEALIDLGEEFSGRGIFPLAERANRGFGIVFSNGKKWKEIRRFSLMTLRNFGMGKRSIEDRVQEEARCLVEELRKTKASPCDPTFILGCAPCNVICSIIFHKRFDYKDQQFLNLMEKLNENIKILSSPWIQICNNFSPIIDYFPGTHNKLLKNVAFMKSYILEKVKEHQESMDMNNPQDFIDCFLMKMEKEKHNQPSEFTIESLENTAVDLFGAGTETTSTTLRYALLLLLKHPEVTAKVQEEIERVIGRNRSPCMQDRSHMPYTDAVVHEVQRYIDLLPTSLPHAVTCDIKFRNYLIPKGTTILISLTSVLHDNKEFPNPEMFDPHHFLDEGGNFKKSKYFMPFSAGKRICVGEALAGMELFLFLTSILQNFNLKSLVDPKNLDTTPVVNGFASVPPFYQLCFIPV
Sequence of Cytochrome P450 2D6 (Homo sapiens) (P10635 whole entry, looked up): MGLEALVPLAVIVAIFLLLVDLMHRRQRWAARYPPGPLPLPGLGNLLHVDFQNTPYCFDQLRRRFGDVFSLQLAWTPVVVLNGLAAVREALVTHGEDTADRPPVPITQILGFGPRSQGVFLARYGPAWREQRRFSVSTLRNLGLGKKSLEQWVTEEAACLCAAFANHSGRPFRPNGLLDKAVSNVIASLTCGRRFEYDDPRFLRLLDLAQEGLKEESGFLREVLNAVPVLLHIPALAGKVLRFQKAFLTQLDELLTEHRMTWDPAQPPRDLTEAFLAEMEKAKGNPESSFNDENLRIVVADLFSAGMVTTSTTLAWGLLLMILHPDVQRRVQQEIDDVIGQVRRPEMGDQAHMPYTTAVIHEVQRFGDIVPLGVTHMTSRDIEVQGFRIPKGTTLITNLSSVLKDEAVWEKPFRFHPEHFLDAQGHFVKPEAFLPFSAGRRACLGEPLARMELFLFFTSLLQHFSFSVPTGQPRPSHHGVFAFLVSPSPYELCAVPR
Sequence of Cytochrome P450 3A4 (Homo sapiens) (P08684 whole entry, looked up, canonical isoform): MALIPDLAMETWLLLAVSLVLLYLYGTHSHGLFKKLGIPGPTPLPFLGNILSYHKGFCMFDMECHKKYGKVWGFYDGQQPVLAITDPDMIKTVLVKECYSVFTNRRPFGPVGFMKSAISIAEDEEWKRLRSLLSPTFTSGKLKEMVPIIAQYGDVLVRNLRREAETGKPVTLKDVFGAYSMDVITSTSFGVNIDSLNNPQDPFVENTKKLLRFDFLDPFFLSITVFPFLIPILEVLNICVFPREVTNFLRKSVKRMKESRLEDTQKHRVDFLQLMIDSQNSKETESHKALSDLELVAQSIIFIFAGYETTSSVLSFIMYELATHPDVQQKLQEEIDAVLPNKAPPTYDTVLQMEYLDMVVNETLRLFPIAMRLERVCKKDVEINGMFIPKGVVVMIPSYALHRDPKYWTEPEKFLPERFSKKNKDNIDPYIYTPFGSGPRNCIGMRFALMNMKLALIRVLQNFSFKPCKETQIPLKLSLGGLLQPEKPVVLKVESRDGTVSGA
Sequence of Cytochrome P450 1A2 (Homo sapiens) (P05177 whole entry, looked up): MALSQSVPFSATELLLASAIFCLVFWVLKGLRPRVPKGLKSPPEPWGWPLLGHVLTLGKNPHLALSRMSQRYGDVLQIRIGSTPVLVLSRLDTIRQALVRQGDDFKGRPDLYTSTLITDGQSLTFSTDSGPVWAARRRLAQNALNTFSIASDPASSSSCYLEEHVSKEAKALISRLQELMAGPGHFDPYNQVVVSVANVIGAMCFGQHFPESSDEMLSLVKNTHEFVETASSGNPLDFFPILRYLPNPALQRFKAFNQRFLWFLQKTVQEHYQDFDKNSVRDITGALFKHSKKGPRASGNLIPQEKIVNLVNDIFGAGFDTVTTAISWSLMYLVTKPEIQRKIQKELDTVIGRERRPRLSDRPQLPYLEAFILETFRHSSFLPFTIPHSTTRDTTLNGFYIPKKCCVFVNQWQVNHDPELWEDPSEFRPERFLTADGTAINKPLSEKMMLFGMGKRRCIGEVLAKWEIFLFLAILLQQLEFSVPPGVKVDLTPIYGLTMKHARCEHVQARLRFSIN

Consider `CCCCCCCCCCCCCC(=O)O`, for which the result in [1], in experiment [2], in experiment [4], in experiment [5], in experiment [8] and in [10] was inactive. Besides, in [11], the compound was classed as inactive. The Potency entry in experiment [3], in experiment [6] and in [9] was “inactive” each time. In addition, the max response in [7] was -1.78%.

Turning to `C=C1C[C@@]23CC[C@H]4[C@@](C)(CCC[C@@]4(C)C(=O)O[C@@H]4O[C@H](CO)[C@@H](O)[C@H](O)[C@H]4O[C@@H]4O[C@H](CO)[C@@H](O)[C@H](O)[C@H]4O)[C@@H]2CC[C@]1(O[C@@H]1O[C@H](CO)[C@@H](O)[C@H](O)[C@H]1O[C@@H]1O[C@H](CO)[C@@H](O)[C@H](O)[C@H]1O)C3`, the result in experiment [1], in [2], in experiment [4], in [8], in [10] and in [11] was inactive. For the same compound, the Potency result in experiment [3], in experiment [12], in experiment [6], in experiment [13], in [14] and in experiment [9] was “inactive” in each case. Also, the max response in experiment [7] was 4.27%.

Consider `CCCCCCCC/C=C/CCCCCCCC(=O)O`, for which the compound was called inactive in experiment [4], in [15], in experiment [8], in [10] and in experiment [11]. In addition, the Potency entry in [6] and in experiment [9] was “inactive” each time. In addition, the Potency in experiment [13] is 14.1 µM (active). For the same compound, the max response in experiment [7] is -3.39%.

As to `C=CCc1ccc(OC)c(OC)c1`, the Potency entry in experiment [16], in experiment [12], in experiment [6], in experiment [13] and in experiment [9] was “inactive” in each case. The result in [4], in experiment [5], in [15], in experiment [8], in experiment [10] and in experiment [11] was inactive. In addition, the max response in experiment [7] is -1.2%.

Turning to `CCCCCC/C=C/CCCCCCCCCC(=O)O`, the call in experiment [4], in experiment [5], in experiment [8], in experiment [10] and in [11] was inactive. Also, the Potency result in experiment [6] and in experiment [9] was “inactive” throughout. Also, the max response in [7] is 3.83%.

`CCCCCCCCCCCCCC(=O)OCC(O)CO` (configuration not stated): the compound was called inactive in experiment [1], in [2], in experiment [4], in experiment [5], in [8] and in [10]. Moreover, in experiment [11], the result was inactive. Further, the Potency entry in [3], in experiment [6] and in [9] was “inactive” in each case. The max response in experiment [7] was 2.98%.

Regarding `C=C(C)[C@H]1CC=C(CO)CC1`, the result in experiment [1], in experiment [2], in [4], in experiment [5], in [15] and in experiment [8] was inactive. Moreover, the compound was classed as inactive in experiment [10] and in [11]. Also, the Potency entry in experiment [6] and in experiment [9] was “inactive” in each case. Also, the max response in experiment [7] was 2.16%.

For `CC(C)=CCC[C@](C)(O[C@@H]1O[C@H](CO)[C@@H](O)[C@H](O)[C@H]1O)[C@H]1CC[C@]2(C)[C@@H]1[C@H](O)C[C@@H]1[C@@]3(C)CC[C@H](O)C(C)(C)[C@@H]3[C@@H](O[C@@H]3O[C@H](CO)[C@@H](O)[C@H](O)[C@H]3O)C[C@]12C`, the call in experiment [1], in experiment [2], in experiment [4], in experiment [8], in experiment [10] and in experiment [11] was inactive. Besides, the Potency entry in experiment [12], in experiment [6], in [13], in experiment [14] and in experiment [9] was “inactive” in each case. For the same compound, in [7], the max response was 2.82%.
